Assay results as given in ChEMBL document CHEMBL4513149, “CO-ADD screening of MMV (CH) - MMV compounds” (2021).
Results with a measured potency or affinity are listed apart.

Assays:
Staphylococcus aureus = conditions: Concentration 20 uM; ASSAY_TEST Inhibition of Bacterial Growth; detection method Absorption (OD600); MEDIA CAMHB; plate type 384well; NBS; CORNING #3640; time 18 hr
Escherichia coli = conditions: Concentration 20 uM; ASSAY_TEST Inhibition of Bacterial Growth; detection method Absorption (OD600); MEDIA CAMHB; plate type 384well; NBS; CORNING #3640; time 18 hr

Compound | Inhibition (Staphylococcus aureus) | Inhibition (Escherichia coli)
CC(C)c1ncc(-c2ccncc2)c([C@H]2CC[C@H](CNC(=O)c3cccnc3)CC2)n1 | 19.09% | 13.72%
COc1ccc(-c2cncc3ccc(C(=O)NCCCn4ccnc4)nc23)cc1 | 13.71% | 12.75%
CCc1cc(=O)n(C)c(SC(C)C(=O)Nc2ccc(F)cc2)n1 (stereo unspecified) | 4.54% | 4.12%
COc1ccc(N(CCc2cccc(C)n2)C(C)=O)cc1 | 18.62% | 6.06%
COc1cc(Br)cc2cc(C(=O)Nc3cccc(C(F)(F)F)c3)c(=O)oc12 | 7.48% | 1.89%
COc1ccc(C2CC(c3cccs3)=NN2C(=O)c2ccco2)cc1OC (stereo unspecified) | 19.66% | 11.75%
Cc1cc(OCC(=O)NCc2ccccc2)c2cc(Br)ccc2n1 | 11.48% | 7.85%
O=C(Nc1nnc(S)s1)c1cc(Br)ccc1Cl | 0.16% | 4.27%
Cc1ncc(-c2ccnc(Nc3ccc(S(C)(=O)=O)cc3)n2)n1C(C)C [AZD-5438] | 28.03% | 5.82%
Cc1nc2ccccn2c1C(=O)NCc1ccc(Cl)cc1 | 22.95% | 5.6%
CC(C)C(NC(=O)Cc1cccc2ccccc12)C(=O)Nc1cccc(C#N)c1 (stereo unspecified) | 17.14% | 6.32%
O=C(c1cc2ccccc2o1)N1CCN(Cc2ccc3c(c2)OCO3)CC1 | 8.69% | 11.22%
O=C(NCc1ccco1)N1CCN(Cc2ccc(Cl)s2)CC1 | 6.8% | -3.38%
